# KB-V1 MDR tox – KB-V1 MDR subline cytotoxicity | KB-V1 MDR cells viability, CellTiter-Glo, 72 h | Potency, µM (series often up to 46.1 µM), hits mostly cytotoxic | 400,000 compounds, 3.4% hits | AID 1347076; also: % is scaled to controls: 0 for no effect and ±100 for the full control effect; nearly all actives have a fitted effect of over 60% in size
#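 Luminescent ATP read-out (CellTiter-Glo, 10 min) measures survival of drug-selected KB-V1 MDR cells after 72 h, 37 degrees C compound exposure. Medium: phenol-red-free DMEM, 10% FBS. Values from fitted concentration-response curves.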
# KB-3-1 cytotox – KB-3-1 parental cell cytotoxicity; 400,000 compounds, 1.4% hits; KB-3-1 viability, CellTiter-Glo ATP luminescence, 72 h; Potency, µM (highest dose often 46.1 µM), most hits filed as cytotoxic; AID 1347075; also: % is scaled to controls: 0 for no effect and ±100 for the full control effect; nearly all actives have a fitted effect of over 60% in size
#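 72 h, 37 °C compound treatment of KB-3-1 parental cells; CellTiter-Glo added, 10 min, luminescence read. Data corrected against DMSO-only plates and normalized before curve fitting.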
# HT1080NT lethal – kills 2HG-producing HT-1080-NT fibrosarcoma cells. Potency, µM (highest dose often 46.1 µM), without a hit: top-dose activity, negative = less viability, usual class: cytotoxic. 360,000 compounds, 1.6% hits. AID 686970. HT-1080-NT fibrosarcoma viability, CellTiter-Glo ATP luminescence, 48 h;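 also: NT is the 2HG producing partner of a matched IDH1 knockdown line; 0% = DMSO-treated cells and -100% = media-only wells without cells; nearly all actives have a fitted effect of over 55% in size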
#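 Luminescent CellTiter-Glo readout after 48 hours of compound exposure at 37 degrees C defined viability of HT-1080-NT cells. Activity was normalized to DMSO wells and cell-free media wells; concentration-response curves were fitted and assigned curve classes.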
# TGFb SMAD3 inh – TGF-b pathway inhibition; HepG2 CAGA-GFP TGF-b/SMAD3 reporter, GFP fluorescence, 18 h; TGF-beta stimulated, 500 pg/mL final; 410,000 compounds, 1.2% hits; AID 588855; Potency, µM (series often up to 46.1 µM), inactives show at the top dose activity, negative = inhibition, usual class: inhibitors; also: % is scaled to controls: 0 for no effect and ±100 for the full control effect; nearly all actives have a fitted effect of over 65% in size
#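 HEPG2 CAGA-GFP cells (1000/well, DMEM with 1% FBS) were pre-incubated 2 h at 37 degrees C, given compound by pin tool, then stimulated with TGF-beta at 500 pg/mL final for 18 h before per-cell GFP fluorescence imaging.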
# HT1080 IDH1KD tx – toxicity to HT-1080 IDH1 knockdown cells (counter line); 360,000 compounds, 2% hits; Potency, µM (highest dose often 46.1 µM), inactives show top-dose activity, negative = toxicity, most hits filed as cytotoxic; HT-1080 IDH1 knockdown viability, ATP luminescence, 48 h;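 also: 0% = DMSO wells and -100% = cell-free medium wells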
#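 Luminescent ATP read-out (CellTiter-Glo, 10 min at room temperature) after 48 h compound exposure at 37 °C gave viability of IDH1-knockdown HT-1080 cells. Activity was normalised to DMSO and cell-free wells, then fitted as concentration-response curves.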
# HepG2 tox – counter-screen for TGF-b inhibitors: cytotoxicity in HepG2 cells. HepG2 CAGA-GFP viability, ATP luminescence, 18 h. Potency, µM (titrated, usually from 46.1 µM), without a hit: at the highest dose activity change, negative = cytotoxicity, most hits filed as cytotoxic. 410,000 compounds, 0.76% hits. AID 588856
#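 HepG2 CAGA-GFP cells (1000/well, DMEM with 1% FBS) received compound, then TGF-beta at 500 pg/mL final, and were incubated 18 hours at 37 degrees C. Viability was read by CellTiter-Glo luminescence. Media-only wells were set as complete cell-killing and DMSO as no toxicity.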
# Starred values were filed as active, the others as inactive; i = inactive; ? = inconclusive; . = no result shown; ! = repeats disagree. Most compounds without a hit are left out; they make up all but 6.6% or so of the library. Calls follow the shape of the dose curve; as a rule, active = well fitted curve in the direction sought with a large enough effect; inconclusive = small, poorly fitted or top-dose-only effect, or another doubt; inactive = no such curve, though single readings can be large; an effect the other way counts as inactive or inconclusive. Potency is read from the fitted curve at half-maximal effect.
SMILES,KB-V1 MDR tox,KB-3-1 cytotox,HT1080NT lethal,TGFb SMAD3 inh,HT1080 IDH1KD tx,HepG2 tox
CN(C)C(CNC(=O)c1cccc(S(=O)(=O)N2CCN(c3ccc(F)cc3)CC2)c1)c1ccccc1 (stereo not given),i,?,?,?,14.6µM*,-23.0%
NC(c1csc(Nc2cc(Oc3ccccc3)ncn2)n1)C1CCCCC1 (stereo not given),?,?,?,?,4.61µM*,-113.5%
Cc1ccc(-c2csc(C(O)c3ccc(F)c(F)c3)n2)cc1C (stereo not given),i,i,?,?,20.6µM*,-59.7%
COC(=O)[C@]12CCCCC=C1N(CCc1ccc(OC)c(OC)c1)C(=O)[C@H](CC(=O)NCc1cccc(C(F)(F)F)c1)C2,14.6µM*,?,?,.,?,.
O=c1oc2ccccc2c(O)c1/C=C1\C=Nc2ccccc21,?,?,?,0.0%,25.9µM*,-81.9%
COc1ccc(Cc2c(-c3cccc(Cl)c3)nc3ccc(Br)cn23)c(C)c1,i,i,-1.5%,?,-14.1%,-33.8%
O=C(Nc1ccc(Cl)cc1)C1C2CCC3C(CCC21)C3(Cl)Cl (stereo not given),i,i,-11.5%,?,?,-13.4%
COc1ccc(-c2c(C)nn3c(-c4ccccc4)cc(-c4ccccc4)nc23)cc1,i,i,.,13.7%,.,-2.2%
COC(=O)N/N=C/c1cn(CCOc2ccc(OC)cc2)c2ccccc12,i,i,-10.3%,?,-11.1%,-36.5%
CC1(C)C2CCC1(CS(=O)(=O)Nc1ccc(S(=O)(=O)N3CCCCC3)cc1)C(=O)C2 (stereo not given),25.9µM*,i,-1.5%,1.1%,-14.6%,13.3%
CC(C)c1ccccc1NC(=O)Nc1nnc([C@H]2C[C@H](O)[C@@H](CO)O2)s1,i,0.0012µM*,4.6%,11.7%,18.3%,0.8%
CC(C)=CCC/C(C)=C/CNC(=O)CC1C[C@H](C(=O)N(C(C)C)C(C)C)[C@@]2(C)c3[nH]c4ccccc4c3CCN2C1=O (stereo not given in full),i,i,-0.7%,-8.7%,-0.7%,-10.0%
Fc1cccc(NC(=S)NCc2ccc(Cl)cc2)c1,?,i,6.8%,-28.9%,16.5%,0.0%
COc1ccc(C(=O)Nc2cc3cc(Cl)ccc3oc2=O)cc1OC,.,.,.,3.9%,.,4.0%
O=C(Nc1ccccc1)N1CCN(c2ccc(C(F)(F)F)cn2)CC1,8.2µM*,?,16.5%,28.6%,-6.4%,-1.7%
O=C(Cc1ccc(N2CCNC2=O)cc1)N1CCCC(Nc2cccc(F)c2)C1 (stereo not given),?,4.11µM*,?,?,5.8µM*,-19.8%
O=c1oc2c(CN3CCOCC3)c(O)ccc2c2c1CCCC2,i,i,1.4%,-4.4%,0.8%,-35.5%
O=C(NN=C(c1ccccc1)c1ccccn1)c1ccccc1,?,?,-19.9%,?,?,-19.4%
CCc1ccc2c(c1)NC(=O)C2(C)Cc1ccc(C(F)(F)F)nc1 (stereo not given),i,i,5.2%,2.2%,13.8%,-9.1%
CCN(CC)CCCC(C)Nc1cc(/C=C/c2ccccc2Cl)nc2cc(Cl)ccc12 (stereo not given),i,?,.,2.82µM*,.,2.82µM*
CN=C1c2cc3cc(OC)ccc3n2CCN1Cc1ccccc1,16.4µM*,8.2µM*,16.4µM*,?,23.1µM*,-22.3%
CC(=O)Nc1cc(-c2ccccc2CN(C)C)cn2c(-c3ccc(C(C)=O)cc3)cnc12,?,?,18.4µM*,-18.8%,?,-14.4%
CCCCCCCCN1C(=O)[C@H](CC(=O)NCCCC)C[C@@]2(C(=O)OC)CCCCC=C12,?,i,?,.,?,.
COc1cccc(N2CCN(c3c4c(nc5ncnn35)CCC4)CC2)c1,?,23.1µM*,-2.5%,-8.2%,-21.8%,-8.0%
CC(C)CCOC(=O)C1C(c2ccccc2)C(C(=O)O)C1c1ccccc1 (stereo not given),i,i,7.31µM*,-4.0%,3.66µM*,-1.4%
SMILES,KB-V1 MDR tox,KB-3-1 cytotox,HT1080NT lethal,TGFb SMAD3 inh,HT1080 IDH1KD tx,HepG2 tox
COc1ccc(-c2cnc(N3CCC(C(N)=O)CC3)s2)cc1OC,i,i,.,.,.,.
Cc1cn2c(=O)cc(COC(=O)COc3ccc(C)c(C)c3)nc2s1,i,i,.,-2.5%,.,4.3%
O=C(c1oc2ccccc2c1CSCc1ccccc1)N1CCN(c2ncccn2)CC1,i,i,10.0%,15.8µM*,-7.5%,-42.0%
CCn1c(CSc2nc(C)cc(C)n2)nnc1SCC(=O)Nc1ccccc1,20.6µM*,i,0.2%,3.0%,-2.8%,-16.9%
C/C(=N/NC(=O)c1cccs1)c1c(C)[nH]n(-c2nc3ccccc3s2)c1=O,i,?,2.31µM*,-27.0%,2.59µM*,1µM*
c1ccc(-c2cc3c(ccc4nonc43)nn2)cc1,i,i,6.5%,4.2%,8.6%,-0.7%
CCOC(=O)c1c(C)c(C(=O)NCc2ccco2)c(C)n1Cc1ccccc1,4.11µM*,i,-0.1%,-5.2%,?,-16.3%
Cc1c(C(=O)N2CCN(Cc3ccc4c(c3)OCO4)CC2)sc2ncnc(N3CCN(c4ccccc4)CC3)c12,i,i,-0.4%,?,?,-2.7%
COc1cc(OC)c2c(C)c(CC(=O)NCc3ccccc3OC)c(=O)oc2c1,?,i,.,-24.4%,.,-45.0%
C=CCn1c(COc2ccc3c(c2)CCCC3)nnc1SCC(=O)Nc1cccc(SC)c1,14.6µM*,?,?,?,?,-1.5%
CCCCn1c(=O)[nH]c(=O)c2c1nc(-c1ccc(OC)c(Br)c1)n2CC(C)C,?,?,29.1µM*,?,23.1µM*,-12.3%
Cn1c2ccc(F)cc2c2ncn(Cc3ccco3)c(=O)c21,4.11µM*,i,-13.0%,0.3%,?,-12.3%

# Source: PubChem BioAssay (National Center for Advancing Translational Sciences (NCATS))
